# Values without a mark were called inactive. This is one part of the list. Calls of active or inactive are those of the source.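 The calls were made as follows, unless noted: active = inhibition above the mean of solvent-only control wells plus 3 SD, cutoff set per campaign (cut at about 13% in these data); inactive = the rest.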
# Experiments:
# [1] = blockers of IL-6 STAT3 signaling – U3A cells, luciferase, luminescence, confirmation (AID 1265;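 active = inhibition above the hit cutoff computed for the primary STAT3 screen, cut at about 44% in these data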;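 also: 0% = IL-6 plus DMSO and 100% = IL-6 plus nifuroxazide control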); conditions: IL-6 STAT3 luciferase reporter, at 5.7 µM, hits give high values, cell line lacks STAT1
# [2] = inhibition of TNF-alpha-driven NF-kB transcription – cell-based, HEK293T, luciferase, TNF-alpha stimulus, counter-screen for STAT3 inhibitor project, confirmation (AID 1308); conditions: HEK293T NF-kB luciferase reporter, TNF-alpha induced; at 5.7 µM; hits give high values;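 also: 0% = TNF-alpha with DMSO and 100% = TNF-alpha with MG high control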
# [3] = inhibition of STAT1-driven transcription – cell-based, NIH 3T3, luciferase luminescence, IFN-gamma, counter-screen for STAT3 inhibitor project, confirmation (AID 1317;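 active = inhibition above the mean plus 3 SD of solvent-only control wells, limit set per screening run, cut at about 16% in these data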;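 also: 0% = DMSO with IFN-gamma and 100% = nifuroxazide control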); conditions: NIH 3T3 STAT1-luciferase reporter, IFN-gamma induced, at 5.7 µM, hits give high values
# [4] = target: Photoreceptor-specific nuclear receptor (Homo sapiens) (UniProt Q9Y5X4); assay: retest of NR2E3-NCOR disrupting agonists – cell-based, luminescence, CHO-S two-hybrid, confirmation (AID 624378;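 active = average inhibition above a cutoff equal to the mean inhibition of all tested compounds plus one SD, cut at about 70% in these data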;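 also: 0% = DMSO in NR2E3 cells and 100% = DMSO in cells lacking NR2E3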); conditions: CHO-S mammalian two-hybrid NR2E3-NCOR, luciferase luminescence; at 3.98 µM; hits give high values
# Sequence of Photoreceptor-specific nuclear receptor (Homo sapiens) (Q9Y5X4 whole entry, looked up): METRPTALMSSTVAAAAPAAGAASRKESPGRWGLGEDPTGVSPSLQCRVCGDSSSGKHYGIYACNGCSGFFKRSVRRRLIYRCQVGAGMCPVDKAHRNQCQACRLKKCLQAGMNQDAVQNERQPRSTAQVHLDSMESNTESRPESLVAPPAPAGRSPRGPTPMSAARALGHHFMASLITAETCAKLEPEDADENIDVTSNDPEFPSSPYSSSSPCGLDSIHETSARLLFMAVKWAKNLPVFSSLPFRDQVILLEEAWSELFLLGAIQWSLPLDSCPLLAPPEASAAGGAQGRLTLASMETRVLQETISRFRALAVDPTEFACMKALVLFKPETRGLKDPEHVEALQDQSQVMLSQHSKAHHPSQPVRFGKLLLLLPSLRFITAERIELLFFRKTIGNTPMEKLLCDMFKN
# [5] = nonselective effects on VP16 transactivation – cell-based, luminescence, CHO-S, high throughput, counter-screen for NR2E3 agonist project, confirmation (AID 624379;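 active = mean inhibition above a cutoff equal to the average over all tested compounds plus one standard deviation, cut at about 70% in these data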;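 also: 0% = DMSO with VP16-transfected cells and 100% = DMSO with cells lacking VP16; higher means less reporter light so more repression of VP16 activity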); conditions: CHO-S GAL4-VP16 luciferase reporter, at 3.98 µM, hits give high values
# [6] = VP16-driven transactivation reporter suppression – cell-based, luminescence, HEK293, counter-screen for COUP-TFII antagonist project (AID 687007; in the data active = inhibition above about 13%); conditions: HEK293 Gal4-VP16 luciferase reporter, at 8.5 µM, hits give high values
# [7] = target: COUP transcription factor 2 (Homo sapiens) (UniProt P24468); assay: retest of COUP-TFII reporter suppressors – cell-based, luciferase reporter, HEK293, triplicate, confirmation (AID 687008;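 active = mean inhibition over three repeats above a set limit taken from the earlier primary screen, cut at about 38% in these data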;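 also: 100% = cells given the luciferase reporter alone without the COUP-TF2 vector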); conditions: HEK293 NGFI-A luciferase reporter, luminescence; at 8.5 µM; hits give high values
# Sequence of COUP transcription factor 2 (Homo sapiens) (P24468 whole entry, looked up): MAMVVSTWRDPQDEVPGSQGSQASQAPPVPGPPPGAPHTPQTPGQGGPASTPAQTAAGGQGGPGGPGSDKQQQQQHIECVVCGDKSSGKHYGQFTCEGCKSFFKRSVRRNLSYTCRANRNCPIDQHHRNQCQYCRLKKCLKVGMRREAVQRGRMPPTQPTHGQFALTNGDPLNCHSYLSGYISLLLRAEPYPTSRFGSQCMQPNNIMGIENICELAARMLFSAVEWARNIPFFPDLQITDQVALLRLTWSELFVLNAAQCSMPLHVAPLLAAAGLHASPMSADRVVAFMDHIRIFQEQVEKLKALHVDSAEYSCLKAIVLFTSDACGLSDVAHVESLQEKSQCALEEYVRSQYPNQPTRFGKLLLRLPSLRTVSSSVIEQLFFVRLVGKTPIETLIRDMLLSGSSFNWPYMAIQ
# [8] = StAR promoter reporter inhibitors, counter-screen for LRH-1 inverse agonist project, cell-based, luminescence, high throughput (AID 651611; in the data active = inhibition above about 28%); conditions: StAR promoter luciferase reporter counterscreen, at 3.6 µM, hits give high values
# [9] = target: Nuclear receptor subfamily 5 group A member 2 (Homo sapiens) (UniProt O00482); assay: NR5A2 activity suppression in reporter cells – cell-based, luminescence, confirmation (AID 651613; in the data active = inhibition above about 42%;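 also: HEK293T cells co-transfected with LRH-1 and StAR promoter luciferase reporter; 0% = vehicle wells and 100% = parental cells lacking receptor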); conditions: cell-based LRH-1 luciferase reporter, inverse agonism; at 3.6 µM; hits give high values
# Sequence of Nuclear receptor subfamily 5 group A member 2 (Homo sapiens) (O00482 whole entry, looked up): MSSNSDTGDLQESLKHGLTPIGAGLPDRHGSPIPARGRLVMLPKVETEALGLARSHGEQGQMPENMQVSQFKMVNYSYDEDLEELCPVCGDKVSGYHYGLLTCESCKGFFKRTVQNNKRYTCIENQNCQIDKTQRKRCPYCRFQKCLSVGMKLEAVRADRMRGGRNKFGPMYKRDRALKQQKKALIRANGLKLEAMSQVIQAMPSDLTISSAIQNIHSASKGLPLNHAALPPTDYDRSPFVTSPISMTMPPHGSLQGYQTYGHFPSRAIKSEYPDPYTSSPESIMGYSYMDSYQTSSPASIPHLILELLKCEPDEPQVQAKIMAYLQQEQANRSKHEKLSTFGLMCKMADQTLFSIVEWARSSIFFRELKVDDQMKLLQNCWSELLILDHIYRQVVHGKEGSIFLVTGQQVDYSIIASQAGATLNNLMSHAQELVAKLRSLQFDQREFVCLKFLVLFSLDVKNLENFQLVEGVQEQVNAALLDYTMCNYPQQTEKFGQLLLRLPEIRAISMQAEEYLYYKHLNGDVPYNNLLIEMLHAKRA
# [10] = target: Steroidogenic factor 1 (Homo sapiens) (UniProt Q13285); assay: inverse agonism at SF1 nuclear receptor – cell-based, luminescence, high throughput, counter-screen for LRH-1 inverse agonist project (AID 651614; in the data active = inhibition above about 44%;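 also: cells cotransfected with StAR promoter reporter and SF1 expression vector; 0% = vehicle on cells with receptor and 100% = vehicle on cells lacking receptor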); conditions: cell-based SF1 luciferase reporter, at 3.6 µM, hits give high values
# Sequence of Steroidogenic factor 1 (Homo sapiens) (Q13285 whole entry, looked up, the tested form may be a part): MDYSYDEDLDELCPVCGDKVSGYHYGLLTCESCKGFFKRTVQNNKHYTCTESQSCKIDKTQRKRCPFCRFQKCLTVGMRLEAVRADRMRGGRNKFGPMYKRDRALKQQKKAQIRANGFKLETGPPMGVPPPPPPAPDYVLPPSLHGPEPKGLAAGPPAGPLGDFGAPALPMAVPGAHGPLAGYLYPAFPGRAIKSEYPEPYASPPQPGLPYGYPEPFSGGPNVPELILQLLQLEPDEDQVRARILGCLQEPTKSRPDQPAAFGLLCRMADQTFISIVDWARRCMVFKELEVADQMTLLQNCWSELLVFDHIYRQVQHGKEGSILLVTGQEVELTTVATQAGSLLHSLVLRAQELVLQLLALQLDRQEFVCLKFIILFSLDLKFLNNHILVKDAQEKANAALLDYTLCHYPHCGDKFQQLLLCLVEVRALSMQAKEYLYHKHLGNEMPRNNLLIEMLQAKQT
# [11] = compounds suppressing VP16-driven luciferase signal – cell-based, luminescence, high throughput, counter-screen for LRH-1 inverse agonist project (AID 651615; in the data active = inhibition above about 33%); conditions: Gal4-VP16 luciferase reporter cells, at 3.6 µM, hits give high values
# [12] = target: Galanin receptor type 2 (Homo sapiens) (UniProt O43603); assay: blockers of human galanin receptor 2 – cell-based, confirmation (AID 866; in the data active = inhibition above about 27%;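 also: cells stimulated with galanin at about its EC80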); conditions: GALR2-expressing cells, antagonist mode, at 4 µM, hits give high values
# [13] = nonspecific BLA reporter inhibition – CHO NFAT-bla cells, FRET readout, counter-screen for GALR2 antagonist project, confirmation (AID 867;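 active = inhibition above the mean inhibition across tested compounds plus 3 SD, cut at about 27% in these data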;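 also: 0% = 500 nM thapsigargin stimulated wells and 100% = unstimulated BSA only wells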); conditions: beta-lactamase FRET, thapsigargin-stimulated, at 4.2 µM, hits give high values
# [14] = target: Nuclear receptor coactivator 1 (Homo sapiens) (UniProt Q15788); assay: NCOA1 GAL4-fusion reporter inhibition – cell-based, luminescence, quadruplicate, confirmation (AID 588820;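 active = mean inhibition above 46.68%, the untreated control wells mean plus 3 SD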;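 also: 0% = DMSO wells and 100% = gossypol 36 µM treated wells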); conditions: HEK293 GAL4-SRC1 luciferase reporter, at 3.6 µM, hits give high values
# Sequence of Nuclear receptor coactivator 1 (Homo sapiens) (Q15788 whole entry, looked up, the tested form may be a part): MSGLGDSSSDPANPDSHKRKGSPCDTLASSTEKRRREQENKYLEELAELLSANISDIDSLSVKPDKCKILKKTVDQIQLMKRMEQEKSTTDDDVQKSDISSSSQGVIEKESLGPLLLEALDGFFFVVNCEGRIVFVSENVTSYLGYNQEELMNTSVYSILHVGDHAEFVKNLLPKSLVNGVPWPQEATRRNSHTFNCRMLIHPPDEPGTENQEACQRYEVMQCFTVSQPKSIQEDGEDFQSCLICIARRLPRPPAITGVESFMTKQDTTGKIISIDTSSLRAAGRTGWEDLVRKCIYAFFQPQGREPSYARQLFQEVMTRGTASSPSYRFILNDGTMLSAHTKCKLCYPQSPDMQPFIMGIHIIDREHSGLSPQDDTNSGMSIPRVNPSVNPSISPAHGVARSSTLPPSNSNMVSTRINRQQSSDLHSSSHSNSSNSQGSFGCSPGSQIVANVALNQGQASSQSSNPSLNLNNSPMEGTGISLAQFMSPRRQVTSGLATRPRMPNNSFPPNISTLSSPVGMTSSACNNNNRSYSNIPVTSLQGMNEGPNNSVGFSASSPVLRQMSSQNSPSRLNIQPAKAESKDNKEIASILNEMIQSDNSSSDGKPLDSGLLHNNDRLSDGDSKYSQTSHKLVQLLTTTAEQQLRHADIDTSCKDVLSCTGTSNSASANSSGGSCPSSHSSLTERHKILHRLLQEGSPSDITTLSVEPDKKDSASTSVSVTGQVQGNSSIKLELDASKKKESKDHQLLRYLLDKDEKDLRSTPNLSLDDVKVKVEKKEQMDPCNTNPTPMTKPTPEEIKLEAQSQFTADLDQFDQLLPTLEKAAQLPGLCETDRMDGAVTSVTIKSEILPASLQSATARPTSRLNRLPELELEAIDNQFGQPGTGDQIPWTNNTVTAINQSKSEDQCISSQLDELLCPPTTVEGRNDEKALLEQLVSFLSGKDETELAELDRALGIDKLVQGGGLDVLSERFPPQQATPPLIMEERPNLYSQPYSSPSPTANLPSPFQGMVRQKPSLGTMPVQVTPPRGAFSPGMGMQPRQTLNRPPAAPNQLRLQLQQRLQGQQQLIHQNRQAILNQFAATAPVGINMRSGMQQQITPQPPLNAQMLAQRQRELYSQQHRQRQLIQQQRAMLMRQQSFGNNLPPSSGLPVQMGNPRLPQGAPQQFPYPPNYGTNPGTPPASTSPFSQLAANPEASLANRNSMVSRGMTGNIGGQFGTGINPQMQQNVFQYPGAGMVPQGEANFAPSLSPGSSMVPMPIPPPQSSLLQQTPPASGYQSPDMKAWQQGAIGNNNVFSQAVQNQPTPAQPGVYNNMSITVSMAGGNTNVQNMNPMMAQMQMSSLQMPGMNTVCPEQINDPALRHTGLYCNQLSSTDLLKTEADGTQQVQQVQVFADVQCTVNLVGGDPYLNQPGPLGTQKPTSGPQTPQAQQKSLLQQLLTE
# [15] = repression of VP16-driven luciferase reporter – cell-based, luminescence, high throughput, counter-screen for SRC1 inhibitor project (AID 588824; in the data active = inhibition above about 25%); conditions: cell-based VP16 transactivation luciferase luminescence; at 3.6 µM; hits give high values
# [16] = tested on: DAF-12 nuclear receptor (Heterodera glycines), GAL4-LBD fusion; assay: hgDAF-12 GAL4 fusion reporter activation, retest – cell-based, luminescence, HEK293, GAL4-LBD fusion, confirmation (AID 743050;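 active = mean activation over triplicate wells above the hit cutoff derived from the earlier primary screen, cut at about 11% in these data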;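 also: 0% = DMSO low control and 100% = 2 mM sodium butyrate high control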); conditions: HEK293 GAL4-hgDAF12 luciferase reporter, agonist mode; at 6.8 µM; hits give high values; percent of butyrate response
# [17] = target: Oxysterols receptor LXR-beta (Homo sapiens) (UniProt P55055); assay: nonspecific reporter activation via LXR – cell-based, luminescence, HEK293, H. glycines campaign, counter-screen for hgDAF-12 agonist project, confirmation (AID 743051;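 active = mean activation of the triplicate above a set limit carried over from the primary screen, none filed active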); conditions: HEK293 Gal4-LXR luciferase reporter, 24 h; at 6.8 µM; hits give high values
# Sequence of Oxysterols receptor LXR-beta (Homo sapiens) (P55055 whole entry, looked up, the tested form may be a part): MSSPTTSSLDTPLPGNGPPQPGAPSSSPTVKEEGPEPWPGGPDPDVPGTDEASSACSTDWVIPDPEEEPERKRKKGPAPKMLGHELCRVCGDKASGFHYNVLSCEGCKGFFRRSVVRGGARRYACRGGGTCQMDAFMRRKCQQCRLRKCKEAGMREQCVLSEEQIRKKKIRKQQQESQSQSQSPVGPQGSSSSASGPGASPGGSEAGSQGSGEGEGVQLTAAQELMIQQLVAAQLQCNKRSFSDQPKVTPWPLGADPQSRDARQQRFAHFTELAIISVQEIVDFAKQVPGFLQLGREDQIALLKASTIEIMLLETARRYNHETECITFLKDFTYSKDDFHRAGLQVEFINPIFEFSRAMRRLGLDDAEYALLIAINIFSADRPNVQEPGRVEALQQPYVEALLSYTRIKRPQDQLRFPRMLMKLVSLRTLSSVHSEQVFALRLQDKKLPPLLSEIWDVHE
# [18] = target: Peroxisome proliferator-activated receptor gamma (Homo sapiens) (UniProt P37231); assay: retested PPARg-SRC-2 recruitment enhancers – biochemical, HTS, confirmation (AID 1297; in the data active = activation above about 22%;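 also: 0% = vehicle alone and 100% = reference agonist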); conditions: biochemical SRC-2 recruitment by PPARgamma; at 8 µM; hits give high values
# Sequence of Peroxisome proliferator-activated receptor gamma (Homo sapiens) (P37231 whole entry, looked up): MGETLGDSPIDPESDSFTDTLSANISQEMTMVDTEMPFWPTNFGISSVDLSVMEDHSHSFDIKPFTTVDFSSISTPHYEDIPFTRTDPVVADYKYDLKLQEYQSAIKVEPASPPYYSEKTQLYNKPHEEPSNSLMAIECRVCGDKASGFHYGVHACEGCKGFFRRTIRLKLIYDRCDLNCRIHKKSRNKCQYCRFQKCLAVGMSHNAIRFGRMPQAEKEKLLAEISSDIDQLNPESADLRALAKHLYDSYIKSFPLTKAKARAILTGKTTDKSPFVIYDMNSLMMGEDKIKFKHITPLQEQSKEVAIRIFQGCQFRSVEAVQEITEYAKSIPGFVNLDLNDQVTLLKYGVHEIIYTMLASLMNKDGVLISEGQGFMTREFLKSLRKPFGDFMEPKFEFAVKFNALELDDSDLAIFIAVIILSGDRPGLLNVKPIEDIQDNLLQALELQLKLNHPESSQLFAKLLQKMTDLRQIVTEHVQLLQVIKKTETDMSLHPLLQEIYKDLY
# [19] = target: Peroxisome proliferator-activated receptor gamma (Homo sapiens) (UniProt P37231); assay: retest of SRC-1 recruitment enhancers for PPARgamma – biochemical, confirmation (AID 1300; in the data active = activation above about 20%;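 also: 0% = vehicle wells and 100% = reference agonist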); conditions: PPARgamma–SRC-1 coactivator recruitment biochemical assay; at 8 µM; hits give high values
# [20] = target: Peroxisome proliferator-activated receptor gamma (Homo sapiens) + Nuclear receptor coactivator 3 (Homo sapiens) (UniProt P37231+Q9Y6Q9); assay: agonists promoting SRC-3 binding to PPARgamma – biochemical, confirmation (AID 1301; in the data active = activation above about 24%;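 also: 0% = vehicle wells and 100% = reference agonist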); conditions: biochemical PPARgamma-SRC-3 coactivator recruitment, agonist mode; at 8 µM; hits give high values
# [21] = target: Receptor-interacting serine/threonine-protein kinase 2 (Homo sapiens) (UniProt O43353); assay: inhibitors of RIPK2 association with NOD2 – fluorescence, CHO cells, BLA complementation, triplicate, confirmation (AID 624370;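 active = mean inhibition across replicates above a set limit taken from the earlier primary screen, cut at about 21% in these data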;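 also: 0% = DMSO-only wells and the high end = clavulanate BLA-blocked wells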); conditions: CCF4 FRET, at 4.98 µM, hits give high values
# Sequence of Receptor-interacting serine/threonine-protein kinase 2 (Homo sapiens) (O43353 whole entry, looked up): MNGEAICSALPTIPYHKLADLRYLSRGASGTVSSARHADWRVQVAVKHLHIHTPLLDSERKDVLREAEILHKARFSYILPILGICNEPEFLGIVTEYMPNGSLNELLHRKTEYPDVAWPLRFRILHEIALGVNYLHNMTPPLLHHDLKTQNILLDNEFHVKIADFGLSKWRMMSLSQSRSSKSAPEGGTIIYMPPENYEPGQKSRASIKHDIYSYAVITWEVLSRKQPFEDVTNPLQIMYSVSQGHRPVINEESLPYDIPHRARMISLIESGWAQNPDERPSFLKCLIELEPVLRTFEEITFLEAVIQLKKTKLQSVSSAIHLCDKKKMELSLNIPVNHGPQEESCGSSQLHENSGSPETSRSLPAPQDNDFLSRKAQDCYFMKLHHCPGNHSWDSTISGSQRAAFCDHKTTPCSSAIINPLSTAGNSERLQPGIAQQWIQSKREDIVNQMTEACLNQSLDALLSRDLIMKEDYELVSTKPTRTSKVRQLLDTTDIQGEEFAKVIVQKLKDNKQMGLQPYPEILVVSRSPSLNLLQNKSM
# [22] = BLA reporter readout interference – cell-based, CHO-K1 CMV-bla, CCF4 FRET, fluorescence, artefact control for NOD2-RIPK2 interaction inhibitor project, confirmation (AID 624371;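 active = mean inhibition above the low-control mean inhibition plus three low-control SD, cut at about 11% in these data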;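 also: 0% = DMSO only wells and 100% = clavulanate high control wells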); conditions: CCF4 FRET ratio, counterscreen, at 4.98 µM, hits give high values
# [23] = target: Oxysterols receptor LXR-beta (Homo sapiens) (UniProt P55055); assay: nonspecific reporter activation via LXR – cell-based, luminescence, HEK293, H. contortus campaign, counter-screen for hcDAF-12 agonist project, confirmation (AID 743027;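 active = mean percent activation of the reporter above a cutoff set as the average over tested compounds plus their standard deviation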); conditions: HEK293 Gal4-LXR tk-luc reporter, 24 h, at 6.8 µM, hits give high values, normalized: DMSO 0%, positive control 100%
# [24] = tested on: Nuclear hormone receptor DAF-12 (Haemonchus contortus); assay: hcDAF-12 luciferase reporter activation, retest – cell-based, luminescence, HEK293, lit1-tk-luc, triplicate, confirmation (AID 743032;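 active = mean activation across triplicate tests above the threshold derived from the earlier primary screen, cut at about 5.5% in these data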;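 also: 0% = DMSO only wells and 100% = 3 µM Δ7-dafachronic acid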); conditions: HEK293 hcDAF-12 lit1-tk-luc reporter, at 6.8 µM, hits give high values, % of Δ7-dafachronic acid response
smiles,measurement,setting,value
COc1ccc(Cn2c(=O)sc3ccccc32)cc1OC,inhibition,[1],36.6%
same,inhibition,[2],2.57%
same,inhibition,[3],13.3%
same,inhibition,[4],70.9% (active)
same,inhibition,[5],64.8%
same,inhibition,[6],-3.5%
same,inhibition,[7],26.6%
COc1ccc(NS(=O)(=O)c2ccc(NC(=O)c3ccc(N(C)S(C)(=O)=O)cc3)cc2)cc1,inhibition,[1],56.6% (active)
same,inhibition,[2],9.03%
same,inhibition,[3],5.2%
same,inhibition,[8],19.3%
same,inhibition,[9],50.5% (active)
same,inhibition,[10],46.7% (active)
same,inhibition,[11],40.7% (active)
same,inhibition,[6],8.59%
same,inhibition,[7],45% (active)
Cc1ccc(F)cc1NC(=O)Cc1nn(C)c(=O)c2ccccc12,inhibition,[12],33.5% (active)
same,inhibition,[13],12.4%
same,inhibition,[1],51.9% (active)
same,inhibition,[2],16.1% (active)
same,inhibition,[3],21.2% (active)
same,inhibition,[4],65.1%
same,inhibition,[5],61.5%
same,inhibition,[6],9%
same,inhibition,[7],48.1% (active)
O=C(Nc1ccc(CSc2ccccc2)cc1)c1ccc(CN2CCOCC2)cc1,inhibition,[1],83.7% (active)
same,inhibition,[2],33.3% (active)
same,inhibition,[3],10.4%
same,inhibition,[8],28.7% (active)
same,inhibition,[9],65.5% (active)
same,inhibition,[10],63% (active)
same,inhibition,[11],54.8% (active)
same,inhibition,[6],-2.4%
same,inhibition,[7],65.8% (active)
Cc1ccc(S(=O)(=O)Nc2ccc3ncccc3c2)cc1,inhibition,[1],42.9%
same,inhibition,[2],3.83%
same,inhibition,[3],18% (active)
same,inhibition,[14],-9.28%
same,inhibition,[15],5.01%
same,inhibition,[4],89.4% (active)
same,inhibition,[5],74.4% (active)
same,inhibition,[8],14.9%
same,inhibition,[9],47.2% (active)
same,inhibition,[10],36.3%
same,inhibition,[11],18.1%
Cn1c(CN2CCOCC2)nc2cc(NC(=O)c3ccc(Cl)cc3)ccc21,inhibition,[1],65% (active)
same,inhibition,[2],16.1% (active)
same,inhibition,[3],-12%
same,inhibition,[6],-24.2%
same,inhibition,[7],24.5%
N=C(N)SCc1cccc2ccccc12,inhibition,[1],31.7%
same,inhibition,[2],4.87%
same,inhibition,[3],19.2% (active)
same,inhibition,[6],6.09%
same,inhibition,[7],20.6%
O=C(Nc1ccn(Cc2ccccc2)n1)c1n[nH]c([N+](=O)[O-])c1Cl,inhibition,[1],12.7%
same,inhibition,[2],-0.1%
same,inhibition,[3],-63.1%
same,activation,[16],11.6% (active)
same,activation,[17],0.82%
COc1ccc(/C(O)=C2/C(=O)C(=O)N(c3nc(C)c(C)s3)C2c2ccco2)cc1 (configuration not stated),activation,[18],21.9% (active)
same,activation,[19],17.5%
same,activation,[20],16.1%
CCCc1ccc(-c2csc(NC(=O)Cc3cccs3)n2)cc1,inhibition,[1],34.2%
same,inhibition,[2],4.13%
same,inhibition,[3],4.43%
same,inhibition,[21],32.7% (active)
same,inhibition,[22],31.1% (active)
same,inhibition,[6],-25%
same,inhibition,[7],15.2%
O=C(Nc1nc(-c2ccc3c(c2)OCO3)cs1)c1ccncc1,inhibition,[1],49.5% (active)
same,inhibition,[2],11.5%
same,inhibition,[3],6.97%
same,inhibition,[6],-26.7%
same,inhibition,[7],50.7% (active)
COc1ccc(-c2csc(Nc3ccccn3)n2)cc1,inhibition,[1],15.2%
same,inhibition,[2],-36.5%
same,inhibition,[3],-205%
same,activation,[23],1.36%
same,activation,[24],6.22% (active)
Cc1nc2ccccc2cc1OCc1ccc(F)cc1,inhibition,[1],61.5% (active)
same,inhibition,[2],6.3%
same,inhibition,[3],5.63%
same,inhibition,[4],82.5% (active)
same,inhibition,[5],70.5%
same,inhibition,[6],-26.8%
same,inhibition,[7],38% (active)

# — PubChem BioAssay
